Consider 9 compounds from PubChem BioAssay (Tox21).

Inconclusive results are not listed. The source made the active and inactive calls. Unless noted, the call rests on the fitted dose curve; in most records, active means well fitted curve in the direction sought with a large enough effect in the repeat runs; inconclusive means weak or mixed curves; inactive means no such curve, though single readings can be large; an effect the other way counts as inactive or inconclusive.

A short description of assay [1]: qHTS assay to identify small molecule agonists of the androgen receptor (AR) signaling pathway in the presence of an antagonist - cell viability counter screen (AID 1259379). Further: nearly all actives have a fitted effect of over 25% in size. Further: potency means the concentration at half of the fitted maximal effect. The method, boiled down:
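Seed MDA-kb2 at 3,000 cells/well; incubate 5 hr, 37C, 0% CO2. Add nilutamide to 3.0uM final, then pin compounds at 15 concentrations. Incubate 16 hr. Add CellTiter-Fluor at 15 hr, read fluorescence after 1 hr.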

Assay [2] is described as follows: qHTS assay to identify small molecule antagonists of the estrogen receptor beta (ER-beta) signaling pathway - cell viability counter screen (AID 1259382). Further: nearly all actives have a fitted effect of over 55% in size. Further: potency means the concentration at half of the fitted maximal effect. In a few lines: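 In this multiplexed counter screen, cells were seeded at 2,000 per well in medium with 2% charcoal-stripped FBS and incubated 6 hr before compound and 1nM final E2 were added. Sixteen hours later, ATP-based luminescence reported viability.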

Assay [3] concerns the target Estrogen receptor (Homo sapiens) (UniProt P03372). Description: qHTS assay to identify small molecule agonists of the estrogen receptor alpha (ER-alpha) signaling pathway in the presence of an antagonist (AID 1259383; calls by dose curve; further: top concentration of the series differs between compounds; nearly all actives have a fitted effect of over 15% in size). The method, boiled down: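 Stably transfected VM7Luc4E2 reporter cells, kept 5 days in charcoal-stripped serum, received ICI-182,780 at 10.0nM final before compound addition. Following 22hr incubation at 37C and 5% CO2, luciferase signal was read by luminescence.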

Assay [4] can be described thus: qHTS assay to identify small molecule agonists or antagonists of the thyroid stimulating hormone receptor (TSHR) signaling pathway - wild type cell line counter screen (AID 1259384; calls by dose curve). The method, boiled down:
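Wild-type HEK293 cells were plated 18 h at 37 C/5% CO2, pin-dosed with compound plus Ro20-1724 medium, held 30 min at room temperature, then given cAMP-d2 and anti-cAMP-cryptate; fluorescence was read after 1 h. Fifteen concentrations, triplicate.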

The target of assay [5] is Thyrotropin receptor (Homo sapiens) (UniProt P16473). Description: qHTS assay to identify small molecule antagonists of the thyroid stimulating hormone receptor (TSHR) signaling pathway (AID 1259385; calls by dose curve; further: nearly all actives have a fitted effect of over 20% in size). In a few lines:
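TSHR-HEK293 cells were plated and held 18 h at 37C/5% CO2, then given compound plus Ro20-1724 and stimulated with TSH at 1.5 ng/mL final. After 30 min at room temperature, cAMP was detected with cAMP-d2/anti-cAMP-cryptate (1 h) by fluorescence.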

Assay [6] in a line: qHTS assay to identify small molecule agonists of the estrogen receptor alpha (ER-alpha) signaling pathway in the presence of an antagonist - cell viability counter screen (AID 1259386).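 Further: cells exposed to compounds for 22 h at 37 °C before the viability read; nearly all actives have a fitted effect of over 30% in size.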 Further: potency means the concentration at half of the fitted maximal effect. The method, boiled down:
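Viability counter screen using VM7Luc4E2 (full-length ER-alpha, four ERE-luciferase). The cells were treated with compounds alongside ICI-182,780 10.0nM for 22hr, and live-cell protease fluorescence was quantified with CellTiter-Fluor.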

The target in assay [7] is Progesterone receptor (Homo sapiens) (UniProt P06401). Description: qHTS assay to identify small molecule agonists of the progesterone receptor (PR) signaling pathway (AID 1346784; calls by dose curve; further: nearly all actives have a fitted effect of over 30% in size). The method, boiled down:
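Beta-lactamase reporter read-out: after 16 hr compound treatment at 37C and a further 2 hr at room temperature with LiveBLAzer B/G FRET substrate, fluorescence was measured in PR-UAS-bla HEK 293T cells grown in 2% charcoal-stripped serum.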

The target is the same in assay [8]. Description: qHTS assay to identify small molecule antagonists of the progesterone receptor (PR) signaling pathway (AID 1346795; active means well fitted inhibition curve with a large enough effect in the signal ratio in the repeat runs, not every such curve was filed as active; the % refers to the signal ratio; further: potency means the concentration at half of the fitted maximal effect). In a few lines:
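Read-out is fluorescence from the LiveBLAzer B/G FRET substrate, cleaved by a UAS-controlled beta-lactamase in PR-UAS-bla HEK293T cells after 16 hr exposure to compound plus 1 nM promegestone (final), followed by 2 hr at room temperature.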

Assay [9] can be described thus: qHTS assay to identify small molecule antagonists of the progesterone receptor (PR) signaling pathway - cell viability counter screen (AID 1346798). Further: nearly all actives have a fitted effect of over 50% in size. Further: potency means the concentration at half of the fitted maximal effect. In a few lines:
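HEK293T PR-UAS-bla, 2% charcoal-stripped FBS; 4 hr pre-plate; cpd + R5020, 16 h 37C; LiveBLAzer read first; then CellTiter-Glo 30 min RT, luminescence.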

Assay [10] in a line: qHTS assay to identify small molecule agonists of the progesterone receptor (PR) signaling pathway - cell viability counter screen (AID 1346799; calls by dose curve; further: nearly all actives have a fitted effect of over 45% in size; further: potency means the concentration at half of the fitted maximal effect). The method, boiled down:
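Luminescence from CellTiter-Glo, added after the beta-lactamase FRET read in the same wells, gave cytotoxicity in PR-UAS-bla HEK293T cells treated with compounds for 16 hr at 37C.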

A short description of assay [11]: qHTS assay to identify small molecule antagonists of the TGF-beta/Smad signaling pathway - cell viability counter screen (AID 1346824). Further: nearly all actives have a fitted effect of over 50% in size. Further: potency means the concentration at half of the fitted maximal effect. The method, boiled down:
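SBE-bla HEK 293T cells were plated overnight at 37 C, then given compounds in DMSO plus TGF-beta1 (added as 0.25 ng/mL solution) for 5 hr. After the bla read, CellTiter-Glo was added to the same wells and luminescence read after 30 min at room temperature.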

A short description of assay [12]: qHTS assay to identify small molecule agonists of the TGF-beta/Smad signaling pathway - cell viability counter screen (AID 1346829). Further: nearly all actives have a fitted effect of over 45% in size. Further: potency means the concentration at half of the fitted maximal effect. The method, boiled down: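 CellTiter-Glo luminescence readout; SBE-bla HEK 293T cells, overnight plating, compound 5 hr at 37 C/5% CO2, then bla substrate 2 hr RT, then CellTiter-Glo 30 min RT.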
Assay [13] in a line: qHTS assay to identify small molecule agonists of the TGF-beta/Smad signaling pathway (AID 1346859; active means well fitted activation curve with a large enough effect in the signal ratio in the repeat runs, not every such curve was filed as active; the % refers to the signal ratio; further: series mostly up to about 77 µM). In a few lines:
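SBE-bla HEK 293T, 4,000 cells/well, plated o/n; cpd in DMSO, 5 hr, 37 C/5% CO2; B/G FRET substrate 2 hr RT; ex 405, em 460/530 nm.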

Assay [14] has as its target Thyrotropin-releasing hormone receptor (Homo sapiens) (UniProt P34981). Briefly: qHTS assay to identify small molecule antagonists of the thyrotropin-releasing hormone receptor (TRHR) signaling pathway (AID 1346877; active means well fitted inhibition curve with a large enough effect in the repeat runs, not every such curve was filed as active; further: series mostly up to about 51 µM). In a few lines:
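Following an 18 h incubation at 37 °C and a 2 h calcium dye load, TRHR-HEK293 cells were exposed to compound (5 min, room temperature) and challenged with TRH, 1 nM final.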

The target is the same in assay [15]. Description: qHTS assay to identify small molecule agonists of the thyrotropin-releasing hormone receptor (TRHR) signaling pathway (AID 1346891; calls by dose curve; further: series mostly up to about 58 µM). In a few lines:
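Intracellular calcium rise, read as fluorescence every second for 3 min, served as the agonist signal in dye-loaded HEK293 cells expressing TRHR; each compound ran at 15 concentrations in triplicate.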

Assay [16] can be described thus: Human pregnane X receptor (PXR) small molecule agonists, qHTS cell viability counter screen (AID 1346977). Further: nearly all actives have a fitted effect of over 50% in size. Further: potency means the concentration at half of the fitted maximal effect. In a few lines: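 PXR-Luc HepG2, 2,000 cells/well, 5% charcoal-stripped FBS; 5hr settle; cpd 24hr, 37C/5% CO2; CellTiter-Fluor at 23hr, read 1hr later (fluorescence).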
The target of assay [17] is Androgen receptor (Homo sapiens) (UniProt P10275). Description: qHTS assay to identify small molecule agonists of the androgen receptor (AR) signaling pathway in the presence of an antagonist (AID 1259381; calls by dose curve; further: nearly all actives have a fitted effect of over 15% in size; further: potency means the concentration at half of the fitted maximal effect). The method, boiled down:
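Test compounds at 15 concentrations were incubated for 16hr with MDA-kb2 reporter cells in presence of 3.0uM nilutamide (final). Signal: ONE-Glo luciferase luminescence.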

Chain of Thyrotropin receptor (Homo sapiens) (P16473 whole entry, looked up): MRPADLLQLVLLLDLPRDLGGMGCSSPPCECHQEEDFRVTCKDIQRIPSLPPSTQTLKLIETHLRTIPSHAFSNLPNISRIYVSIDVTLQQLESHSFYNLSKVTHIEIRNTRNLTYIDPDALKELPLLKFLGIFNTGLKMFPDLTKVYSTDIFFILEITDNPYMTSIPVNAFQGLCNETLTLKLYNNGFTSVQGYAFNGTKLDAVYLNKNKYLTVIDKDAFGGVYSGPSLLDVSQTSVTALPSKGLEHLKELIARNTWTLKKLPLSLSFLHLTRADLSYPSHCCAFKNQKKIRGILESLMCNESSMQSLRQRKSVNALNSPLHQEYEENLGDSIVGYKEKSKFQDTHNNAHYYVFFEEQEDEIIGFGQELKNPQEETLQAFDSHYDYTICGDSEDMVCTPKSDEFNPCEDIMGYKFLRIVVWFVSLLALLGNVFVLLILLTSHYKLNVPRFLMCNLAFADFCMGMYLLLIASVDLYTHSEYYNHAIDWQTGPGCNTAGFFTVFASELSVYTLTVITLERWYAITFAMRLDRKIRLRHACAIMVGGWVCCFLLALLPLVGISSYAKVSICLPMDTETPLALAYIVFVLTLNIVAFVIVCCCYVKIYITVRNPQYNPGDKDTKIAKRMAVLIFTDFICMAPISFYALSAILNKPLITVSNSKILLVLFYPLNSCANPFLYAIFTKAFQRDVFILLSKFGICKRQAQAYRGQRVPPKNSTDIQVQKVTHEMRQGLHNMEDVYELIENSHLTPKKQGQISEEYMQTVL
Chain of Thyrotropin-releasing hormone receptor (Homo sapiens) (P34981 whole entry, looked up): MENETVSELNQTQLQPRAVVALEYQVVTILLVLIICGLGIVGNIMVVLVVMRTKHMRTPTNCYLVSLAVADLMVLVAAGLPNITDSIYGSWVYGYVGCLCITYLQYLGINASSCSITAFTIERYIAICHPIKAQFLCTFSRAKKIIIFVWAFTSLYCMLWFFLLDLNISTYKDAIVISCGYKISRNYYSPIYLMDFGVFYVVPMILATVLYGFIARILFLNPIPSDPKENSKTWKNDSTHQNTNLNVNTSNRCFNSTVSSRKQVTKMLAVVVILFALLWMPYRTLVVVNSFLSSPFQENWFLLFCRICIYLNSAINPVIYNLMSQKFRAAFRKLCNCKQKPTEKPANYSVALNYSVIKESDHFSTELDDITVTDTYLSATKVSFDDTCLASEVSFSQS
Chain of Androgen receptor (Homo sapiens) (P10275 whole entry, looked up): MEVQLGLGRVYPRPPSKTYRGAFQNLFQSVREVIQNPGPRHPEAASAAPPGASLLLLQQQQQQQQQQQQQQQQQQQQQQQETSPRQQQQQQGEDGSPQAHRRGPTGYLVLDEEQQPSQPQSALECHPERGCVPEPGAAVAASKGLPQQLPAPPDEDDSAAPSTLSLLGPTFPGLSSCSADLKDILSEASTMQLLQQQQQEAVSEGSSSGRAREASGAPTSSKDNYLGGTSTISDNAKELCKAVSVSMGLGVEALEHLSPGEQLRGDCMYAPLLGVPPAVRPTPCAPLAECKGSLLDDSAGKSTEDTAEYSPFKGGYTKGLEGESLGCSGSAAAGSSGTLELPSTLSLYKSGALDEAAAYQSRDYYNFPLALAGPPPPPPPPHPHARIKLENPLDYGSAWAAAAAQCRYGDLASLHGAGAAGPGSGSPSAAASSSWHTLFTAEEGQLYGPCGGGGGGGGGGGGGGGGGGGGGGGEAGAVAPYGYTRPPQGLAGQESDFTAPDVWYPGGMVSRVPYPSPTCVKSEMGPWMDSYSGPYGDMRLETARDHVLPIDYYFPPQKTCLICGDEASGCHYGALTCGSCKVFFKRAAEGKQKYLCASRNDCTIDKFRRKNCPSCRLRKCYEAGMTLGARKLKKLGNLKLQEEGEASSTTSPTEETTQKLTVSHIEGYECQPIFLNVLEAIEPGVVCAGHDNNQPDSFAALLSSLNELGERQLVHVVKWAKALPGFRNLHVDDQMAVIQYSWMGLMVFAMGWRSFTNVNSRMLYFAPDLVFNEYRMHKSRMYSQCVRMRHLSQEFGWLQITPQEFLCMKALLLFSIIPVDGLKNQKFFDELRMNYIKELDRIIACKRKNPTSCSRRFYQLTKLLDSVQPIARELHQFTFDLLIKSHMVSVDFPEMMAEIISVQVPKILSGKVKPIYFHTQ
Chain of Estrogen receptor (Homo sapiens) (P03372 whole entry, looked up): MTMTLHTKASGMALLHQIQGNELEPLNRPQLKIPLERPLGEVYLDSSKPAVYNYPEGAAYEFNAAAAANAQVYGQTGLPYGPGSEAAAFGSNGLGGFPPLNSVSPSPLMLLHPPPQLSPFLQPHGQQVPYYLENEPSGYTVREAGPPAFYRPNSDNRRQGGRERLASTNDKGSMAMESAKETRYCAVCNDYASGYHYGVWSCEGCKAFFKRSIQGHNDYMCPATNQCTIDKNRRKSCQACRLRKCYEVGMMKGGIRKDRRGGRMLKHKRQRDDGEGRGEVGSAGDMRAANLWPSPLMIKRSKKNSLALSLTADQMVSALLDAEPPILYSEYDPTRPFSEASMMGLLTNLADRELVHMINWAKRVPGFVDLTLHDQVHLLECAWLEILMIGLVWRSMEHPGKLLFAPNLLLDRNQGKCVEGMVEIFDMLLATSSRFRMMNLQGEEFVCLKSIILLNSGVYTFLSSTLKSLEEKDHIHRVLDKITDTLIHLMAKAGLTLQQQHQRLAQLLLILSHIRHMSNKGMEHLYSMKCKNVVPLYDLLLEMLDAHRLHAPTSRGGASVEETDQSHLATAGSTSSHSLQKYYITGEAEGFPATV
Chain of Progesterone receptor (Homo sapiens) (P06401 whole entry, looked up): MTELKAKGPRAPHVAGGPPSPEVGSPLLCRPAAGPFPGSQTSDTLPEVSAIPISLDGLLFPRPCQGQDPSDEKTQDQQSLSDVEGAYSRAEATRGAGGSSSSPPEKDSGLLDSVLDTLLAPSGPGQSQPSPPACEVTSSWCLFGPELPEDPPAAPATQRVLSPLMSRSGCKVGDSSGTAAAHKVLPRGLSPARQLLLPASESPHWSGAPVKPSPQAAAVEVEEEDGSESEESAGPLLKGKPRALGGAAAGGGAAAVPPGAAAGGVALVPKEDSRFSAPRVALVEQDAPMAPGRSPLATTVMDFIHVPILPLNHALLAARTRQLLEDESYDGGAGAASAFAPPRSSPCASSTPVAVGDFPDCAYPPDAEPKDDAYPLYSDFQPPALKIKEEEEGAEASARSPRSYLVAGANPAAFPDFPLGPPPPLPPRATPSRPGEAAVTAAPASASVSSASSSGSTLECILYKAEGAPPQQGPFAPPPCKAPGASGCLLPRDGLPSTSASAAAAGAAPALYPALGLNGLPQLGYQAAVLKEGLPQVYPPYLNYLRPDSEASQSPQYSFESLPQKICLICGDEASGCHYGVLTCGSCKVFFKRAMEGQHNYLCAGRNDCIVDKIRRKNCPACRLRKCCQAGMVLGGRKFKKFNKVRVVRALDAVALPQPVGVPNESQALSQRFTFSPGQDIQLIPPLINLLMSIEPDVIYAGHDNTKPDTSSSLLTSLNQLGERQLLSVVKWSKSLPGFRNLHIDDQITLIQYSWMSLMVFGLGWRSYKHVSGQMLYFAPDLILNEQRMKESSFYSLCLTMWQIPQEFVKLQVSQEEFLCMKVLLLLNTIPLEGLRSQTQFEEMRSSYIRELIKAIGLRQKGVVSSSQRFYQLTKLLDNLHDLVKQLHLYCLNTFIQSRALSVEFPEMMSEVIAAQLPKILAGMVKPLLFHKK

In the case of `ClC/C=C\CCl`, the Potency result in assay [1], in [2], in [3], in assay [5], in [6] and in [8] was “inactive” throughout. For the same compound, the Potency result in assay [9], in assay [10], in assay [11], in assay [12], in assay [13] and in [14] was “inactive” each time. The Potency result in assay [15] and in assay [16] was “inactive” in each case. Besides, the compound was called inactive in [4] and in [7].

Turning to `C[C@@]12C(=O)OC(=O)[C@]1(C)C1CCC2O1`, the results for the Potency in [1] and in [16] were 5.96 µM (active) and 0.266 µM (active), respectively. The outcome in assay [7] was inactive. Further, the Potency entry in [12], in [13], in [14] and in assay [15] was “inactive” in each case.

As for `Oc1cc2ccccc2cc1O`, the Potency entry in assay [1], in [17], in assay [2], in assay [3], in [5] and in assay [6] was “inactive” throughout. Further, the Potency entry in assay [8], in assay [9], in assay [10], in assay [11], in assay [12] and in assay [16] was “inactive” each time. For the same compound, in assay [4], the call was inactive.

With `CN1[C@@H]2CC[C@H]1CC(OC(=O)C(CO)c1ccccc1)C2` (stereo partly drawn), the Potency result in assay [1], in assay [2], in assay [6], in assay [8], in assay [9] and in assay [11] was “inactive” each time. The Potency result in assay [12], in [13] and in assay [16] was “inactive” each time. Moreover, in [7], the result was inactive. In addition, the Potency in assay [10] was 61.1 µM (active).

Consider `CCC(C)c1cc([N+](=O)[O-])cc([N+](=O)[O-])c1OC(=O)OC(C)C` (stereo not drawn), for which the Potency was 61.1 µM (active) in assay [1], 54.5 µM (active) in assay [6] and 34.4 µM (active) in assay [16]. For the same compound, the Potency result in assay [17], in [2], in assay [5], in assay [9], in [11] and in [12] was “inactive” in each case. Also, the Potency result in assay [14] and in assay [15] was “inactive” each time. The result in assay [4] was inactive.

As for `O=C1OC(OC(=O)c2cccnc2Nc2cccc(C(F)(F)F)c2)c2ccccc21` (stereo not drawn), the Potency result in assay [1], in [17], in [5], in assay [6], in [8] and in assay [9] was “inactive” throughout. Moreover, the Potency result in assay [10], in assay [11], in assay [12], in assay [13] and in assay [16] was “inactive” each time. For the same compound, the compound was classed as inactive in assay [4] and in assay [7].

Regarding `CCc1cccc(CC)c1NC(=O)C(=O)O`, the Potency entry in assay [1], in assay [17], in assay [2], in assay [3], in assay [5] and in [6] was “inactive” throughout. In addition, the Potency entry in [8], in assay [9], in [10], in assay [11], in assay [12] and in assay [13] was “inactive” throughout. Also, the Potency entry in [14], in assay [15] and in [16] was “inactive” each time. In addition, the compound was called inactive in [4] and in [7].

As to `CC(C)(C)CC(C)(C)c1ccccc1O`, the Potency entry in assay [1] and in assay [5] was “inactive” throughout. Also, the Potency in [2] was 61.4 µM (active); in [6], 61.4 µM (active); in [11] it was 31.1 µM (active); in assay [12] it was 49.2 µM (active); in [16] it was 70.8 µM (active). The compound was called inactive in [4].

`O=C(Oc1ccccc1)c1cccc(C(=O)Oc2ccccc2)c1`: the Potency entry in assay [1], in [2], in assay [5], in assay [12], in assay [14] and in assay [15] was “inactive” each time. The Potency result in assay [16] was “inactive”. Also, the values for the Potency in assay [17], in assay [8] and in assay [9] were 0.644 µM (active), 25.7 µM (active) and 64.4 µM (active), respectively. The outcome in assay [4] was inactive.
